From PubChem BioAssay AID1851 (National Center for Advancing Translational Sciences (NCATS), 2009) come the findings set out here.

Out of some 16,000 compounds screened, about 5,100 (32%) were called active. Inconclusive results (about 25%) are left out. The list shows a part of the results. A number with no mark means an inactive call. The call rests on the fitted dose curve; in most records, active means well fitted curve in the direction sought with a large enough effect; inconclusive means small, poorly fitted or top-dose-only effect, or effect the other way; inactive means no such curve, though single readings can be large or run the other way. Square brackets hold non-standard residues; d marks the D form. Peptide text beside a SMILES is read from it. * marks the point of attachment. Cbz = O=C(OCc1ccccc1)*

A word on the AC50: it is the concentration giving half of the maximal activity seen.
On the % scale 0 is the no-effect control and ±100 the full control effect.

Sequence of Cytochrome P450 3A4 (Homo sapiens) (P08684 whole entry, looked up): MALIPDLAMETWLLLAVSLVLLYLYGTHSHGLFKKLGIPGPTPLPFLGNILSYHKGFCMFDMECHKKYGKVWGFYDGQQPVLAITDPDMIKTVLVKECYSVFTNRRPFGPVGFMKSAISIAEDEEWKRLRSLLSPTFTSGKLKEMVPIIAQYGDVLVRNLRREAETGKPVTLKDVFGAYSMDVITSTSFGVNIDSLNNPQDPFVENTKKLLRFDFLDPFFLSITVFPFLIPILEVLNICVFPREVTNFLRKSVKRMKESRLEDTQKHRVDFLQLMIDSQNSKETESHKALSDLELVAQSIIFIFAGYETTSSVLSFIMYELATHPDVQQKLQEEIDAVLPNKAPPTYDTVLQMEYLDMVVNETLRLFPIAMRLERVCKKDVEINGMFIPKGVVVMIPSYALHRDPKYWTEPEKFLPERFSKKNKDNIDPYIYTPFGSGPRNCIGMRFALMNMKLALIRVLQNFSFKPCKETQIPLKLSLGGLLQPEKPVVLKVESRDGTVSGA

This experiment has as its target Cytochrome P450 3A4 (Homo sapiens) (UniProt P08684). The experiment can be described thus: Cytochrome panel assay with activity outcomes. The settings on record: recombinant CYP, pro-luciferin dealkylation, luminescence, p450-cyp3a4; series mostly up to 57.1 µM; activity, negative = inhibition: at the top concentration.
As for `COc1ccc(CCN(C)CCC(=O)Nc2c(C)cc(C)cc2C)cc1OC`, the AC50 was 7.94 µM (active).

For the compound `Oc1ccccc1-c1nnc(-c2ccc(C(F)(F)F)cc2)o1`, the “activity, negative = inhibition” value is 6.83%. On the same count and under the same terms, with `O=C(COc1ccc(Cl)cc1)NCCC1=CCCCC1` the figure was -14.7% [at 11.4 µM]; with `CCS(=O)(=O)N1CCC(C(=O)NCCCN2CCN(c3ccccc3F)CC2)CC1`, -9.39%. The same measure, in the same setting: with `CC(C)(C)NCC[C@@H](O)c1cc(C(F)(F)F)nc2c(C(F)(F)F)cccc12` the figure was -13.6% [at 11.4 µM]. In the case of `COc1ccc(CCNC(=O)c2ccc3c(=O)n(Cc4ccco4)c(=S)[nH]c3c2)cc1OC`, the AC50 is 0.631 µM (active). Still for that read-out and setting: with `COc1ccc(CCN2C(=NC(=O)CCC(=O)O)SC3CS(=O)(=O)CC32)cc1` (stereo unspecified) the entry was “inactive”.

With `O=[N+]([O-])c1ccccc1N/N=C/c1c[nH]c2ccccc12`, the AC50 was 25.1 µM (active). `CCOC(=O)C1=C(c2ccccc2)N=c2s/c(=C\c3cccc(O)c3)c(=O)n2C1c1cccs1` (stereo unspecified): the AC50 is 15.8 µM (active). On to `COc1ccc(C2C(C(=O)N3CCOCC3)c3ccccc3C(=O)N2c2ccc(OC)cc2)cc1` (stereo unspecified), for which the concentration at half-maximal activity (AC50) is 8.91 µM (active). Still for that read-out and setting: with `Cc1cccc(Cn2ncc(Cl)c(Cl)c2=O)c1` the figure was 14.1 µM (active). Same read-out and setting: with `COc1cccc(/C=N/NC(=O)c2cccc([N+](=O)[O-])c2)c1OS(=O)(=O)c1ccc(C)cc1` the figure was 1.12 µM (active). For the compound `O=c1ncn(-c2ccccc2F)c2ncccc12`, the “activity, negative = inhibition” value was 14.6% [at 2.29 µM]. For the compound `COc1ccc(CNc2cc(-c3ccoc3)ncn2)c(OC)c1`, the AC50 was 15.8 µM (active). `COc1ccc(NC(=S)Nc2ccccc2)cc1`: the activity, negative = inhibition was -19.5% [at 11.4 µM]. As for `COCCn1c(=O)c(-c2cccs2)nc2cnc(Oc3ccc(OC)cc3)nc21`, the AC50 is 0.794 µM (active). In the case of `O=c1[nH]c(SCc2c(Cl)c(Cl)c(Cl)c(Cl)c2Cl)nc(=S)[nH]1`, the AC50 is 3.16 µM (active).

With `NC(=O)C1CCN(C(=O)CN2C(=O)c3ccccc3S2(=O)=O)CC1`, the “activity, negative = inhibition” value was -1.28%.

In the case of `O=C(Cc1ccccc1[N+](=O)[O-])NCCSCc1c(F)cccc1Cl`, the AC50 was 14.1 µM (active). `Cc1nc(NS(=O)(=O)c2ccc(Br)cc2)c2c3c(sc2n1)CCC3`: the half-maximal activity concentration (AC50) was 11.2 µM (active). For the compound `CCCCOc1ccc(CN2CCC(O)CC2)cc1`, the “activity, negative = inhibition” value was 10.8%.

For `C=CCNC(=O)CC(=O)N/N=C/c1cccc(Br)c1`, the AC50 result is “inactive”. With `C[C@@]12CC[C@@H]3c4ccc(O)cc4CC[C@H]3[C@H]1C[C@@H](O)[C@H]2O`, the activity, negative = inhibition is -7.48% [at 25.6 µM]. As for `Cn1nc(C(F)(F)F)c(/C=N/OCc2c(Cl)cccc2Cl)c1Cl`, the “activity, negative = inhibition” value is -24.6%. Turning to `COc1cccc(-c2nccc(NCc3ccc(OC)cc3OC)n2)c1`, the AC50 was 3.16 µM (active). Consider `CN(C)c1ncc2nc(-c3ccc(F)cc3)c(=O)n(CCc3ccccc3)c2n1`, for which the “activity, negative = inhibition” value is -2.76%. Same read-out and setting: the figure for `CC(C)Oc1ccc(N2CC(C(=O)OCC(=O)NCc3ccccc3)CC2=O)cc1` (stereo unspecified) is 1.29% [at 2.29 µM]. On to `COCCNC(=O)c1cc(-c2cccc(OC)c2)on1`, for which the “activity, negative = inhibition” value is -4.56%.

On to `c1ccc(-c2noc(-c3ccc4ccccc4c3)n2)cc1`, for which the “activity, negative = inhibition” value was -12.6%. As for `CSCC[C@H](C=O)NC(=O)[C@H](CC(C)C)NC(=O)[C@H](CC(C)C)NC(C)=O` (Ac-Leu-Leu-[dM]-aldehyde), the “activity, negative = inhibition” value is -15.9%. Turning to `CC(=O)N[C@@H](CC(=O)O)C(=O)O`, the activity, negative = inhibition was -13.1% [at 25.6 µM]. The same measure, in the same setting: with `C/C(=N\Nc1nnc(C)c(=O)[nH]1)C(=O)O` the figure was -10%. For the compound `NS(=O)(=O)c1ccc(N=Nc2ccc[nH]c2=O)cc1`, the activity, negative = inhibition was -13.7% [at 11.4 µM]. Still for that read-out and setting: with `Cn1c([N+](=O)[O-])cnc1CN1CCN(CCO)CC1` the figure was -14.7% [at 11.4 µM]. Consider `Cc1cc(C)n(-c2cc(N3CCN(S(=O)(=O)c4ccc(C)c(C)c4)CC3)ccc2[N+](=O)[O-])n1`, for which the half-maximal activity concentration (AC50) is 3.16 µM (active). For `CC[N+](C)(CC)CCC[n+]1c(-c2ccccc2)c2cc(N)ccc2c2ccc(N)cc21`, the AC50 is 15.8 µM (active). As to `CC(C)[C@H](NC(=O)OCc1ccccc1)C(=O)N[C@H](C=O)Cc1ccccc1` (Cbz-Val-Phe-aldehyde), the AC50 is 6.31 µM (active). Regarding `COc1cc(-n2ccnc2SC)c(Cl)cc1Cl`, the AC50 is 14.1 µM (active).

Consider `COC(=O)CCC(=O)Nc1cccc2ccccc12`, for which the “activity, negative = inhibition” value was -5.86%. As for `CC(C/C=N/NC(=O)COc1cc(Cl)ccc1Cl)c1ccccc1` (stereo unspecified), the AC50 was 14.1 µM (active). The same measure, in the same setting: the figure for `Clc1ccccc1-c1nc(-n2ccnc2)c2ccccc2n1` is 0.501 µM (active). As for `COC(=O)c1cn(NC(=O)c2ccc(F)cc2)c(=O)c2ccccc12`, the “activity, negative = inhibition” value is -2.1% [at 2.29 µM]. The same measure, in the same setting: the figure for `Fc1ccccc1OCCCCSc1ncccn1` is 15.6%. For the compound `O=C(Nc1ccccc1C(=O)NCCc1ccccc1)c1ccco1`, the AC50 was 14.1 µM (active). The same measure, in the same setting: with `COc1ccc(C(=O)Nn2cnc3ccccc3c2=O)c(OC)c1` the figure was 25.1 µM (active). For the compound `CO[C@H]1COC(=O)[C@@H](CCSC)NC(=O)C/C=C\[C@@H](C)[C@H](OC)COC(=O)[C@@H](OCc2ccccc2)/C=C\[C@@H]1C`, the activity, negative = inhibition is -27.8% [at 11.4 µM].

Turning to `NCS(=O)(=O)O`, the activity, negative = inhibition was -9.19% [at 11.4 µM]. The same measure, in the same setting: the figure for `COc1cc2c(cc1OC)-c1cc3ccc(OC)c(OC)c3c[n+]1CC2` is -16.2% [at 25.6 µM]; for `CCOc1ccccc1/C=C(\C#N)C(N)=O` it is -4.52% [at 11.4 µM].

Take `CN(CCc1ccccn1)c1ccc2c(c1)Cc1ccccc1-2`: the AC50 is 2.51 µM (active).

For `Cc1ccc(C(=O)Nc2ccc3nccnc3c2)cc1`, the AC50 was 14.1 µM (active).

Consider `CN(Cc1ccco1)c1cc(-c2cccc(C#N)c2)ncn1`, for which the “activity, negative = inhibition” value was -4.27%. Turning to `CC1(C)Cc2ccccc2C(NNC(=O)c2ccncc2)=N1`, the AC50 was 8.91 µM (active). For the compound `C[C@@]12CCC(=O)C=C1CC[C@@H]1[C@@H]2[C@H](O)C[C@]2(C)[C@@H]1CC[C@]2(O)C(=O)COC(=O)CCC(=O)O`, the “activity, negative = inhibition” value is -3.21%. Regarding `Cc1nnc(S(=O)(=O)c2ccc(N=Nc3c(N)nc(N)nc3N)cc2)s1`, the activity, negative = inhibition was 4.76% [at 11.4 µM].

As for `O=C(O)CC(c1ccccc1)n1cnnn1` (stereo unspecified), the “activity, negative = inhibition” value is 19%. For `O=C1CC(SC(=Nc2ccccc2)Nc2ccccc2)C(=O)N1c1cccc(Cl)c1` (stereo unspecified), the AC50 was 11.2 µM (active). With `O=[N+]([O-])c1ccc(Nc2nc(N/N=C\c3ccc4c(c3)OCO4)nc(N3CCCCC3)n2)cc1`, the concentration at half-maximal activity (AC50) is 1.26 µM (active). Consider `CCc1nnc(NC(=O)CSc2nc(C3CCCCC3)nc3ccccc23)s1`, for which the AC50 is 2.51 µM (active). Regarding `O=C(c1cc(C(F)(F)F)cc(C(F)(F)F)c1)N1CCC2(CC1)CN(c1ncccn1)C2`, the “activity, negative = inhibition” value was -23.6%. The same measure, in the same setting: with `CCOc1cc(/C=C2\CCC/C(=C\c3cc(Cl)c(O)c(OCC)c3)C2=O)cc(Cl)c1O` the figure was -14.8% [at 2.29 µM].
